Results published in ChEMBL document CHEMBL3988442, “University of Dundee, Small-Polar-MMV Screening Library” (2021).
For some of these results: Measured potencies and affinities stand elsewhere.

How the values were obtained:
[1] = molecular target: Protein translocase subunit SecA (Escherichia coli (strain K12)) (UniProt P10408); assay: Assay to Identify E. coli SecA ATPase Inhibitors; assay type: functional; parameters: scale not given: direction of the effect not stated beside the values; conditions: 30 µM
[2] = molecular target: T1, Ubiquitin-activating enzyme e1, putative (Leishmania donovani (strain BPK282A1)) (UniProt E9BSI1); assay: Leishmania donovani Ubiquitin Activating Enzyme (LdE1); assay type: functional; parameters: scale not given: direction of the effect not stated beside the values; conditions: 30 µM
T1 sequence (whole entry): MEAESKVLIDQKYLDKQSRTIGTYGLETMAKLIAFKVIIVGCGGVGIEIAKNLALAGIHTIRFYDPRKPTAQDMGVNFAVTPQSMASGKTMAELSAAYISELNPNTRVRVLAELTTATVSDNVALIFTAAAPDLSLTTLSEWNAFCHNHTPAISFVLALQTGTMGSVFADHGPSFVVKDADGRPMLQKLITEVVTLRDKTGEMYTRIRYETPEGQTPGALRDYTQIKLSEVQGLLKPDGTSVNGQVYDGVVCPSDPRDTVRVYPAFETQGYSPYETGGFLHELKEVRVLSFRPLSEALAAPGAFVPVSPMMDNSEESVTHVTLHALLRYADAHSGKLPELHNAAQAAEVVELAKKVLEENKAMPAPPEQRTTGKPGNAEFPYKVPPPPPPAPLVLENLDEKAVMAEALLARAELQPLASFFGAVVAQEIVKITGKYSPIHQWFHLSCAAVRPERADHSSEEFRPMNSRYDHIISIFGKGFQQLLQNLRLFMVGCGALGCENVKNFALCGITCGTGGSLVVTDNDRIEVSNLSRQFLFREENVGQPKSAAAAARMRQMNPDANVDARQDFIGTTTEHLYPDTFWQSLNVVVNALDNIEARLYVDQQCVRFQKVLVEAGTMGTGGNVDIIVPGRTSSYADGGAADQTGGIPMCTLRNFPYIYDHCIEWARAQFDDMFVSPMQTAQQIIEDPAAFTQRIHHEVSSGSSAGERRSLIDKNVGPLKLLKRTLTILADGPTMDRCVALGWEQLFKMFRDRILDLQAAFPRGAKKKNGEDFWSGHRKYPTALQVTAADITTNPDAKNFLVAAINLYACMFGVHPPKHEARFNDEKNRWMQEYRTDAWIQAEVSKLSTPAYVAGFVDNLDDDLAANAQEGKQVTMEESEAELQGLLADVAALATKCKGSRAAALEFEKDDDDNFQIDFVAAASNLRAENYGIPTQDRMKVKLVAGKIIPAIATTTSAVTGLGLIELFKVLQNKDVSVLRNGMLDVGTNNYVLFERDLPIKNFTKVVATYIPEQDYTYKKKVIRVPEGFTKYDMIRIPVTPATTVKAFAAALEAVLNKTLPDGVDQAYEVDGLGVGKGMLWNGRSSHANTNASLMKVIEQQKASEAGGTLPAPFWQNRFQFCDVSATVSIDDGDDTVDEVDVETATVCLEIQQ

[3] = molecular target: AMP-activated protein kinase, AMPK (Homo sapiens) (UniProt P54646+O43741+P54619+Q9UGJ0+Q9Y478+Q13131+Q9UGI9); assay: AMP-dependent Kinase enzyme assay. An in vitro enzyme assay that detects ADP turnover that is directly proportional to AMPK activity. This uses naive AMPK that is activated during the assay with MK-8722; assay type: functional; parameters: scale not given: direction of the effect not stated beside the values; conditions: 30 µM
[4] = molecular target: Sialic acid-binding Ig-like lectin 9 (Homo sapiens) (UniProt Q9Y336); assay: Hs-Siglec9 ALPHAscreen SOP 20170721; parameters: scale not given: direction of the effect not stated beside the values; conditions: 10 µM
Trypanosoma cruzi = assay: Trypanosoma cruzi phosphomannomutase and mannose-1-phosphate guanylyltransferase assay; assay type: functional; parameters: scale not given: direction of the effect not stated beside the values; conditions: 10 µM
[5] = molecular target: T2, Arginase-2, mitochondrial (Homo sapiens) (UniProt P78540); assay: in vitro enzyme assay to detect the production of urea directly proportional to the activity of Arginase II; assay type: functional; parameters: scale not given: in the data most compounds retested in dose-response had high values
T2 sequence (whole entry): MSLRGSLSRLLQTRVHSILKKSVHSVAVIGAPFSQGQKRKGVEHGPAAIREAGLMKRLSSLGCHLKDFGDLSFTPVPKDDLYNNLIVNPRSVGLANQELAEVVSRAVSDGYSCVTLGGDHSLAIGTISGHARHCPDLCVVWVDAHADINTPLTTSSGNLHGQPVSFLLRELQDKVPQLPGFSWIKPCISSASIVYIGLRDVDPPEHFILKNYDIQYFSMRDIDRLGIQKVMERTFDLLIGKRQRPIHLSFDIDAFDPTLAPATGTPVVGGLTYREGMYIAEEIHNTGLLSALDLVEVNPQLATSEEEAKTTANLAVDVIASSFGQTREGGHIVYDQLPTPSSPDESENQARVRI

[6] = molecular target: T3, Proteasome subunit beta (Trypanosoma cruzi) (UniProt O96673); assay: Trypanosoma cruzi proteasome chymotrypsin-like activity (TcProtChymo) assay.; assay type: functional; parameters: scale not given: in the data most compounds retested in dose-response had high values; conditions: 9.37 µM
T3 sequence (whole entry): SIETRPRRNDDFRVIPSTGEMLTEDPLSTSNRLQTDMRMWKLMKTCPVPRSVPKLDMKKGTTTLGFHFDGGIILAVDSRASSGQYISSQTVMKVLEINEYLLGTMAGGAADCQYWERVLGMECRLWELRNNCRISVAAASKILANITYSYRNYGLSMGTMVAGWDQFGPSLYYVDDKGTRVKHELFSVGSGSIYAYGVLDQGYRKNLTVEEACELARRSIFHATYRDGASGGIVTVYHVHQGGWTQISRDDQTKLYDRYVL

Homo sapiens = organism: Homo sapiens; assay: To identify inhibition of the IFN signalling (Jak-Stat) pathway via expression of an eGFP reporter gene under the control of an IFN-stimulated response element (ISRE) containing MxA promoter.; assay type: functional; parameters: scale not given: direction of the effect not stated beside the values; conditions: 30 µM
[7] = molecular target: T4, Tyrosyl-tRNA synthetase, putative (Trypanosoma cruzi (strain CL Brener)) (UniProt Q4DSP6); assay: Trypanosoma cruzi tyrosyl tRNA synthetase (TcYRS) _High Tyrosine SOP; assay type: functional; parameters: scale not given: in the data most compounds retested in dose-response had high values; conditions: 30 µM
T4 sequence (whole entry): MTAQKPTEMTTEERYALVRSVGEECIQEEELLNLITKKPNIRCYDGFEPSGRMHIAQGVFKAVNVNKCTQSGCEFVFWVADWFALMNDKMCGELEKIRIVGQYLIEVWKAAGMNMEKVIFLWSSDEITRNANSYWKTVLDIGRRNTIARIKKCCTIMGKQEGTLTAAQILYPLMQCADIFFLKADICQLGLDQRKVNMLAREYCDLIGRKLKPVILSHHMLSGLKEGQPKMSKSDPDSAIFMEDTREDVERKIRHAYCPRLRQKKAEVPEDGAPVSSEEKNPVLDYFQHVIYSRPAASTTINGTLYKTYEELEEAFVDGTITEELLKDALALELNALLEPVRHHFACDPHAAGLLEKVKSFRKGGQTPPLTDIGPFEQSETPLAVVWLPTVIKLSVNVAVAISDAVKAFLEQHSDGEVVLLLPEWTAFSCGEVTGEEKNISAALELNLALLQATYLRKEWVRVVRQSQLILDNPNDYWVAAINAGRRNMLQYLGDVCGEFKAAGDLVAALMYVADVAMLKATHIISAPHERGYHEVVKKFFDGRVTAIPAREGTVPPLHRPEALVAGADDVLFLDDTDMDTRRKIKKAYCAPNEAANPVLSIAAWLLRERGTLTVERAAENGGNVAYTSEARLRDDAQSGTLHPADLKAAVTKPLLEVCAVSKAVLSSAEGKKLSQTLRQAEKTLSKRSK

[8] = molecular target: T4, Tyrosyl-tRNA synthetase, putative (Trypanosoma cruzi (strain CL Brener)); assay: Trypanosoma cruzi tyrosyl tRNA synthetase (TcYRS) SOP; assay type: functional; parameters: scale not given: direction of the effect not stated beside the values; conditions: 30 µM
[9] = molecular target: Chromo domain-containing protein 1 (Saccharomyces cerevisiae (strain ATCC 204508 / S288c) (Baker's yeast)) (UniProt P32657); assay: ScCHD-1 Enzyme Inhibition Assay; assay type: functional; parameters: scale not given: in the data most compounds retested in dose-response had high values; conditions: 30 µM
[10] = molecular target: T5, Methionyl-tRNA synthetase, putative (Leishmania donovani (strain BPK282A1)) (UniProt E9BF75); assay: Leishmania donovani Methionine tRNA synthetase (LdMetRS):v7. Dose response assay; assay type: functional; parameters: conc 80 nM, time 150 minutes
T5 sequence (whole entry): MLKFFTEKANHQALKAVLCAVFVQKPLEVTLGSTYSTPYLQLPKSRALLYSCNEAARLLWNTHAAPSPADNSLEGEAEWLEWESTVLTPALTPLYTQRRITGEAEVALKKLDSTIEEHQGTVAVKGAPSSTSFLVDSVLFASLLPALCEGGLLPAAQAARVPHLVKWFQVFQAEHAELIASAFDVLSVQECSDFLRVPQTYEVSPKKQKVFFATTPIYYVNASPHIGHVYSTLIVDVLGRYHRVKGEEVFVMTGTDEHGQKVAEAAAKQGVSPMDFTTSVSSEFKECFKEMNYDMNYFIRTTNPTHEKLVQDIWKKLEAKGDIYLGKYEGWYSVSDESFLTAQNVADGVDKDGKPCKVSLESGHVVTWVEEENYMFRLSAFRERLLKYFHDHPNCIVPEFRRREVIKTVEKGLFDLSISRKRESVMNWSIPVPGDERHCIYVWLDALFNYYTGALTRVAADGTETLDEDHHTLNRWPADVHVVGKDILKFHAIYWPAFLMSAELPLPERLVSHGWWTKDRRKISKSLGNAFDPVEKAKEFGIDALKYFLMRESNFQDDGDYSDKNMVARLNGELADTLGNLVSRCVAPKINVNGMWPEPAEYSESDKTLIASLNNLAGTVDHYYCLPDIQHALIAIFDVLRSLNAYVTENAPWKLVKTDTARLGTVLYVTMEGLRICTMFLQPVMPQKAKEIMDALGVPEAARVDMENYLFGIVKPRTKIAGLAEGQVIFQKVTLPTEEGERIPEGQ

Protein translocase subunit SecA (Escherichia coli (strain K12)), sequence (P10408 whole entry): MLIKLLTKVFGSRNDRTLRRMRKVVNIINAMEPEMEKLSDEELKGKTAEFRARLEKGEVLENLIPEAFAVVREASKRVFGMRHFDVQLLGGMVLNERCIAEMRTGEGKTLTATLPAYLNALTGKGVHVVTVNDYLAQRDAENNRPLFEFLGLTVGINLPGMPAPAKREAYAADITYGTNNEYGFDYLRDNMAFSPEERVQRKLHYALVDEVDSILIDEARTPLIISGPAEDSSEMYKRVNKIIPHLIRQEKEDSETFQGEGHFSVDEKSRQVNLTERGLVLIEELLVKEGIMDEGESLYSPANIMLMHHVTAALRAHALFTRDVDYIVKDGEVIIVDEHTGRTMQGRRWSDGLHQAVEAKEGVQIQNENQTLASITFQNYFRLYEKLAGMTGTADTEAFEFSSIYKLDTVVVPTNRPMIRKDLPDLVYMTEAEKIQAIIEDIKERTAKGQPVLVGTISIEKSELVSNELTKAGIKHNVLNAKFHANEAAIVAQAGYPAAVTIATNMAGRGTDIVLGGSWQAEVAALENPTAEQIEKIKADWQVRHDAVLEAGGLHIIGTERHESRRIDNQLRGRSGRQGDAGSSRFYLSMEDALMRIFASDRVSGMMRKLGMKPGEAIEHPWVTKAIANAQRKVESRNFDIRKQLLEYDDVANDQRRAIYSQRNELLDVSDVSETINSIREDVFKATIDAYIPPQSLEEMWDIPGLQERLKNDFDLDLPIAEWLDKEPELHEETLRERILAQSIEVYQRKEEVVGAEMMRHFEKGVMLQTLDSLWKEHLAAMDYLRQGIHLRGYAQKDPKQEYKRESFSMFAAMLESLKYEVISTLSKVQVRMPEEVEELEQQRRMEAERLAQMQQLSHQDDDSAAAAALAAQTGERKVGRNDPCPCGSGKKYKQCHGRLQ
Chromo domain-containing protein 1 (Saccharomyces cerevisiae (strain ATCC 204508 / S288c) (Baker's yeast)), sequence (P32657 whole entry, the tested form may be a part): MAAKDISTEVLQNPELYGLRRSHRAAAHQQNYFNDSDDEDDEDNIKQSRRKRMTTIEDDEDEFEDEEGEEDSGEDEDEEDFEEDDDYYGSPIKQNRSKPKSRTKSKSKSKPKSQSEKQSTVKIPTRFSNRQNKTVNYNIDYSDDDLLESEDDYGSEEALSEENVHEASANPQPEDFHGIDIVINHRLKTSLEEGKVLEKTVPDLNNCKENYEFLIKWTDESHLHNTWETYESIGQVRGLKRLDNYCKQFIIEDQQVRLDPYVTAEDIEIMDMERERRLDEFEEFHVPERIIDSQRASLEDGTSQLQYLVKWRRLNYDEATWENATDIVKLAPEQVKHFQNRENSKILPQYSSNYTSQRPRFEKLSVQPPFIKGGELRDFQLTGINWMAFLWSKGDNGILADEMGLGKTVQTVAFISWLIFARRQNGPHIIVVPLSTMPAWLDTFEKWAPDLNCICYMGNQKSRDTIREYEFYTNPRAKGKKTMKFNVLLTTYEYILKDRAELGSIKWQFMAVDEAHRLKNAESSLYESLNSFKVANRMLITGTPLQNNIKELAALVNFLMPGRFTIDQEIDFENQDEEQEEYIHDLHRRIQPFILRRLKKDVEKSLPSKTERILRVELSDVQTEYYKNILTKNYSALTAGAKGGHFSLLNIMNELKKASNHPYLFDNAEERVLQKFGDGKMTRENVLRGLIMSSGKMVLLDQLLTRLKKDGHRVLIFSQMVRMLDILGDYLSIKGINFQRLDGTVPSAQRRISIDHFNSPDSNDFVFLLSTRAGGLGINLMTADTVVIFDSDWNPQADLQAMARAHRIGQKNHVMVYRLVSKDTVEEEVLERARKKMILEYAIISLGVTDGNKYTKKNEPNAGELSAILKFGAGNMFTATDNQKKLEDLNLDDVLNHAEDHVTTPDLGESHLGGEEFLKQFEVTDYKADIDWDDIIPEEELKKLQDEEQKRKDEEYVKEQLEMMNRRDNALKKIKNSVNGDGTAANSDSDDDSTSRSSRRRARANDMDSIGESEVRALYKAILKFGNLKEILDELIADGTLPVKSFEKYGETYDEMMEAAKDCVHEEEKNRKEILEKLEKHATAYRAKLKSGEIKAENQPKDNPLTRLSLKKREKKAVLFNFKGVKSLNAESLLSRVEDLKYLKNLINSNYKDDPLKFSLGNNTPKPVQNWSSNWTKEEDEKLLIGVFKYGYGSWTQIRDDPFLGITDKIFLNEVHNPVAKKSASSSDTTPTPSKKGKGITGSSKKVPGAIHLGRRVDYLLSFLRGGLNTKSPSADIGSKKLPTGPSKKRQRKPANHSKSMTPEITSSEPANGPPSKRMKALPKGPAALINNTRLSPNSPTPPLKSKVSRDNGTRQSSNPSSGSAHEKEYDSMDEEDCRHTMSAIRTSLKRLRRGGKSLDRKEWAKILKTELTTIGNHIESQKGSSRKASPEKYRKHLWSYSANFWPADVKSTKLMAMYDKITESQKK
Sialic acid-binding Ig-like lectin 9 (Homo sapiens), sequence (Q9Y336 whole entry): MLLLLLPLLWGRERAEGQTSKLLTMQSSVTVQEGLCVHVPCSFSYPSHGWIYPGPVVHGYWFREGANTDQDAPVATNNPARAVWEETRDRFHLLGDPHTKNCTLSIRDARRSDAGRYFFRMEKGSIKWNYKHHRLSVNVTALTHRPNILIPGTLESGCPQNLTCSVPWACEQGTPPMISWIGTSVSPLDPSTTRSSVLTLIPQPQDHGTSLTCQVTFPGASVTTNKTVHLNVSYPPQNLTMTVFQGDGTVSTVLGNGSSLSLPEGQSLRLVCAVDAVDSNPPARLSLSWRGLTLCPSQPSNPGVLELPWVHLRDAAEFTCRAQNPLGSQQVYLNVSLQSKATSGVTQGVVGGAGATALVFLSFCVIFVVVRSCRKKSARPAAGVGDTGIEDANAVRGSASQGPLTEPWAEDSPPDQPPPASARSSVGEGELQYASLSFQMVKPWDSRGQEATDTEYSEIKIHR

Row | Structure (SMILES) | Percent Effect [1] | Percent Effect [2] | Percent Effect [3] | Percent Effect [4] | Percent Effect (Trypanosoma cruzi) | Percent Effect ([5]; 30 µM) | Percent Effect ([5]; 33.3 µM) | Percent Effect [6] | Percent Effect (Homo sapiens) | Percent Effect [7] | Percent Effect [8] | Percent Effect [9] | PXC50 ([10]; MAX_EFFECT 19.47743468) | PXC50 ([10]; MAX_EFFECT 35.38732394)
1 | CCC(C(=O)NCc1ccncc1)N(c1ccc(OC)cc1)S(C)(=O)=O (stereo unspecified) | -4.48% | 2.67% | -7.64% | 14% | 4.97% | 2.7% | 3.65% | 2.27% | 6.36% | 4.92% | 8.64% | -13.6% |  | 
2 | O=C(Cc1ccccn1)N1CCC2(CC1)CC(Oc1ccccn1)CO2 (stereo unspecified) | -3.31% | 10.7% | 4.11% | 0.184% | -1.18% | 2.7% | -5.36% | 12.2% | 12.5% | 7.45% | 16.7% | -7.71% |  | 
3 | c1ccc(C2CCN(c3cncc(-n4cccn4)n3)CC2)cc1 | -1.56% | 8.11% | 3.62% | 3.88% | 1.17% |  | 5.42% | 14.1% | 10% | 9.9% | 18.3% | -4.19% | < 4 | < 4
4 | O=C1CC(c2ccsc2)c2c(n(C3CCOCC3)[nH]c2=O)N1 (stereo unspecified) | -5.06% | -30.7% | -12.7% | 0.762% | 2.36% | 2.7% | 2.64% | 16.4% | 1.56% | 6.35% | 15.4% | -7.86% |  | 
5 | FC(F)(F)C1CCc2nnc(CNCc3ccsc3)n2C1 (stereo unspecified) | -4.02% | 16.2% | 1.38% | 30.8% | 5.18% | 5.95% | 10.2% | 10.4% | -8.39% | 5.38% | 16.1% | -13.2% |  | 
